TbREL1 primary: TbREL1 inhibition, primary screen | P86926 | TbREL1 RNA ligation, FRET fluorescence | inhibition, % at 9.66 µM | 0.49% of 89,000 active;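 active = inhibition above the mean inhibition across all screened compounds plus 3 SD, cut at about 11% in these data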;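 note: 0% = plate median of test wells and 100% = NSC42067 control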
Target sequence (P86926 whole entry, looked up): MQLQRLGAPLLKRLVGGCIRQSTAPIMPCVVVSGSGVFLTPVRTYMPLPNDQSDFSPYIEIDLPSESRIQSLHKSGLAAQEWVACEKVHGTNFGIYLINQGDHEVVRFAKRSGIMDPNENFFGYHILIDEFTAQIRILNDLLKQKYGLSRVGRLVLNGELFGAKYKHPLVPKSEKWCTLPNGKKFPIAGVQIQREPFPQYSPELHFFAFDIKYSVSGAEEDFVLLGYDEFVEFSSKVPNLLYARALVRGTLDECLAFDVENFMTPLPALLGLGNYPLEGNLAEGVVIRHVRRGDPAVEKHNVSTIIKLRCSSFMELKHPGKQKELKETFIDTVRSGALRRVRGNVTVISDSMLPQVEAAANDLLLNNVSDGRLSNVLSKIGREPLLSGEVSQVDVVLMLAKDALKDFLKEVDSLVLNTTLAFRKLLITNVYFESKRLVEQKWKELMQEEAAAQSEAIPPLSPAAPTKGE
* hit, by the source's call. Only a selection was taken, and hits are over-represented in it overall.

SMILES	TbREL1 primary
Cc1cccc(NC(=O)CN2C(=O)CCSc3ccccc32)c1C	-1
COc1ccc(-c2cn3nc(C)c(C)nc3n2)cc1OC	2
COc1cc(NC(=O)C2CCCN(S(=O)(=O)c3ccc(C)cc3)C2)cc(OC)c1 (centres undefined)	1
C[C@H]1[C@@H](N(C)Cc2ccccc2)CC[C@@]23CCCN2C(=O)CCC[C@@H]13	2
O=C(Nc1nccs1)c1cnccn1	7
CN=C1S/C(=C/c2cc(C)n(-c3cc(C)ccc3OC)c2C)C(=O)N1C	-5
COc1ccc(Cn2ccc3ccc(-c4ccc5ccn(Cc6ccccc6F)c5c4)cc32)cc1	4
COC(=O)C1=C(C)N(C)C(=NCc2ccc(OC)cc2)NC1c1ccccc1C(F)(F)F (centres undefined)	6
FC(F)(F)c1ccccc1Cn1ccc2ccc(-c3ccc4ccn(Cc5ccccc5)c4c3)cc21	1
Nc1nc(Nc2cccc(Cl)c2)nc(NCc2ccco2)c1[N+](=O)[O-]	11*
O=S(=O)(O)c1cc(O)c2cc(Nc3ccccc3)ccc2c1	14*
Cc1cc(C)c2sc(N(CCCN(C)C)C(=O)c3ccc(Br)s3)nc2c1	5
CCn1c2ccccc2c2cc(C=Nn3c(-c4ccccn4)n[nH]c3=S)ccc21	3
O=C(OCCn1c(=S)sc2ccccc21)c1ccccc1	-3
Cc1cccc(-n2c(=O)[nH]c3c(C(N)=O)nc(C(C)C)nc32)c1	0
O=C(c1ccc(Br)o1)N1CCN(Cc2ccc3c(c2)OCO3)CC1	27*
Cc1c(NC(=O)CN2CC(C)OC(C)C2)c(=O)n(-c2ccccc2)n1C (centres undefined)	13*
Cc1ccc(CNc2ccc3nnc(-c4ccccc4)n3n2)cc1	11*
O=C(c1ccc([N+](=O)[O-])cc1)N1CCN(C(=O)c2cccnc2)CC1	-2
Cn1c(SC2CCCC2)nnc1-c1ccco1	0
Cc1cccc(NC(=O)CCS(=O)(=O)c2ccccc2)c1C	3
CC1CN(c2nc3ccccc3nc2SCC(=O)N2CCN(S(=O)(=O)c3ccc(F)cc3)CC2)CC(C)O1 (centres undefined)	-1
Cc1c(Cl)c(-c2n[nH]c(=S)n2-c2ccccc2)nn1C	-5
CCCCCCCC(=O)N[C@H]1CC[C@@]23CCCN2C(=O)CCC[C@H]3[C@H]1CCC	1
C[C@H]1[C@@H](OC(=O)NC2CCC2)CC[C@@]23CCCN2C(=O)CCC[C@@H]13	-2
SMILES	TbREL1 primary
O=C(N[C@@H](Cc1cccnc1)C(=O)N1CCC[C@H]1C(=O)NCc1ccccc1)c1ccc(Cl)c(Cl)c1	3
COC(=O)C1=C(C)N(C)C(=NCC2CC2)NC1c1ccccc1C(F)(F)F (centres undefined)	-2
CSc1ccccc1NC(=O)CN(C)C(C)C(=O)Nc1ccc(C#N)cc1 (centres undefined)	1
Cc1nn(C)c(C)c1NC(=O)C12CC3CC(CC(C3)C1)C2	2
C#CCOCCOCCOCCNc1nc(N2CCN(C(=O)CCCCCCCCCCNC(=O)[C@H](CCCCN)n3cc(CCO)nn3)CC2)nc(N2CCN(C(=O)CCCCCCCCCCNC(=O)[C@H](CCCCN)n3cc(CCCC(=O)O)nn3)CC2)n1	12*
CC(C)Oc1ccc(S(=O)(=O)N2CCCCCC2)c2ccccc12	4
CCCC1CCC2(CCCN2CCOC(=S)Nc2ccccc2OC)CC1 (centres undefined)	1
COc1cc2c(cc1NC(=O)CSc1nnc(-c3ccccn3)n1-c1ccccc1)oc1ccccc12	8
c1ccc(-c2ccc(C3=Nn4c(nnc4-c4ccccc4)SC3)cc2)cc1	0
CCCCCCCCN1C(=O)[C@@H](CC(=O)NCCCOC)C[C@@]2(C(=O)OC)C1=C[C@H](C(C)C)O[C@@H]2C1CC1	-4
CC(=O)c1ccc(NC(=O)CSc2ccc(-c3ccco3)nn2)cc1	-2
COC(=O)N/N=C(\C)c1ccc(OC(F)F)cc1	4
CCOc1ccc(-n2c(SC/C=C/c3ccccc3)nnc2-c2ccco2)cc1	0
Cc1ccc(C)c(NC(=O)C2CCCN2S(=O)(=O)c2cccnc2)c1 (centres undefined)	6
CN(C)c1ncc(C2=C(Cl)C(=O)C(N3CCCC3)=C(Cl)C2=O)s1	69*
Cc1cc(C)cc(NC(=O)CSc2nc3[nH]c(=O)cc(O)c3s2)c1	-5
Nn1c(SCC(=O)Nc2ccccc2-c2ccccc2)nnc1-c1cc(-c2ccccc2)n[nH]1	4
Cc1ccc(N(C(=O)c2ccco2)C(C(=O)NC2CCCC2)c2ccco2)c(C)c1 (centres undefined)	-2
CCCCNc1c(-c2ccc(SC3CCCCC3)c(OC)c2)nc2ccc(Cl)cn12	25*
CC(C)C[C@H](NC(=O)c1nc[nH]c1C(=O)N[C@@H](CC(C)C)C(=O)OCc1ccccc1)C(=O)OCc1ccccc1	2
COc1cc2c(cc1OC)[C@@]1(c3ccccc3)CCCC[C@H]1[C@@H]2NC(=O)C(F)(F)F	0
COc1ccc(Br)cc1CNc1ccc(O)cc1	24*
CN(CCC#N)C(=O)COC(=O)c1c2c(nc3ccccc13)/C(=C/c1ccco1)CC2	21*
c1nc(NCC2CCCC2)c2cc(-c3ccc4c(c3)OCO4)ccc2n1	5
CC(C)c1ccccc1NC(=O)[C@@H]1CCCN1S(=O)(=O)c1cccc2cccnc12	-4
SMILES	TbREL1 primary
CCCOc1ccc(F)cc1-c1cc(C(=O)Nc2ccc(C)c(NS(C)(=O)=O)c2)[nH]n1	-1
CN(Cc1ccc(Cl)c(Cl)c1)C(C(=O)NCc1ccccc1)c1ccc(C(F)(F)F)cc1 (centres undefined)	1
C[C@H]1CCCN1c1cccc2c1S(=O)(=O)N1CC[C@@H](C1)O2	6
O=S(=O)(c1ccc(Cl)cc1)N1CCN(c2nc(C(F)(F)F)nc3ccccc23)CC1	0
O=C(NCCNC(=O)c1ccccn1)c1ccc(Cl)cc1	3
O=C(CSc1nnc(Cn2c(=O)sc3ccccc32)n1-c1ccccc1)N1CCCCCC1	12*
O=C(c1cc(-c2ccc(F)cc2)no1)N1CCN(Cc2ccc3c(c2)OCO3)CC1	-3
COc1ccccc1COC(=O)c1cccc(S(=O)(=O)N(C)Cc2ccccc2)c1	2
C=CCCC(=O)N1CCC(C(=O)NCC2COc3ccccc3O2)CC1 (centres undefined)	-5
CN(c1cccnc1)c1ccc(NC(=O)Cc2c[nH]c3ccccc23)cc1-c1ccc(C(C)(C)C)cc1	0
O=c1c(OC2OC(CO)C(O)C(O)C2O)c(-c2ccc(O)c(O)c2)oc2cc(O)cc(O)c12 (centres undefined)	92*
Cn1c(Cn2c(=O)sc3ccccc32)nnc1SCC(=O)N1CCCCCC1	-2
CC(=O)c1ccc(N2CCN(S(=O)(=O)c3ccc4c(c3)C(Cl)(Cl)C(=O)N4)CC2)cc1	11*
CCCOc1ccc(F)cc1-c1cc(C(=O)Nc2ccc(OC)c(OC)c2)[nH]n1	16*
CCOC(=O)Cn1c(=NC(=O)c2cccs2)sc2cc(C(=O)OC)ccc21	10
Cc1cc(-c2n[nH]c(=S)n2N=Cc2cc(Br)ccc2F)n[nH]1	-5
CC(C)(C)c1ccc(C(=O)Nc2cc(Cl)c(Cl)cc2C(=O)O)cc1	-2
Cc1ccc(S(=O)(=O)N2OC(c3ccccc3)C[C@H]2CC=C(c2ccccc2)c2ccccc2)cc1 (some centres undefined)	0
CN(CC(=O)Nc1cccc(F)c1)CC(=O)Nc1cccc2ccccc12	-1
N#Cc1ccc(Cn2ccc3ccc(-c4ccc5ccn(Cc6ccc(C#N)cc6)c5c4)cc32)cc1	6
CCOC(=O)C(C)n1cnc2c(oc3ccccc32)c1=O (centres undefined)	17*
O=C1/C(=C\c2ccco2)SC(=S)N1c1ccccc1	9
